Reference: PubChem BioAssay AID1565 (Sanford-Burnham Center for Chemical Genomics, 2009)
The campaign covered roughly 290,000 compounds. About 3,200 (1.1%) were called active. Only a selection was taken, and actives are over-represented in it overall. Unmarked numbers belong to inactive results. Rule as the data show it: active = inhibition above about 60%; inactive = the rest.

What follows are molecules tested against Phosphoethanolamine/phosphocholine phosphatase (Homo sapiens) (UniProt Q8TCT1) (assay: PubChem AID 1565). Conditions: recombinant PHOSPHO1, absorbance phosphatase assay; at 13.3 µM; active compounds read high.
Phosphoethanolamine/phosphocholine phosphatase (Homo sapiens), sequence (Q8TCT1 whole entry, looked up): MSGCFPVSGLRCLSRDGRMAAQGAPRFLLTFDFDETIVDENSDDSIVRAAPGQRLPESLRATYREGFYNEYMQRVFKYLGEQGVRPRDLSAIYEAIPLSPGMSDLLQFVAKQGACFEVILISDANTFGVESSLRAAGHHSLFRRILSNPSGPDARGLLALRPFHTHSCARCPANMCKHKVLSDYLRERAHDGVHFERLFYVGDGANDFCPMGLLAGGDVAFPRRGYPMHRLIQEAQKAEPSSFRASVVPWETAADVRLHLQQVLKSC

Compound | inhibition
COc1cc(OC)c(C2=NOC(C(=O)Nc3c(C)n(C)n(-c4ccccc4)c3=O)C2)cc1Cl (configuration not stated) | 64.2% (active)
Cc1c(Cl)cccc1NC(=O)CCC(=O)N/N=C/c1ccco1 | 32.7%
O=C(NNS(=O)(=O)c1ccc(F)cc1)C1CCCCC1 | 18.4%
CSc1ccc(/C=N\NC(=O)COc2ccc(Cl)cc2Br)cc1 | -15.7%
COc1ccc(S(=O)(=O)NNC(=O)Nc2ccc(C)cc2)c(OC)c1 | 21.8%
Cc1ccc(-n2c(N)c(C(=O)N3CCOCC3)sc2=S)c(C)c1 | 87.8% (active)
CCOC(=O)CNC(=O)CSc1nnc(COc2ccc(Cl)cc2)n1CC | 95.8% (active)
O=C(CN1CCN(C(=O)C2CCCO2)CC1)Nc1c(Cl)cccc1Cl (configuration not stated) | 26.3%
CCCCn1c(SCC(=O)NCC2CCCO2)nc2ccc(N3CCOCC3)cc2c1=O (configuration not stated) | -6.7%
Cc1ccc(-n2c(-c3ccc(Cl)cc3)n[nH]c2=S)cc1 | -46.5%
O=C(Nc1ccc(C(=O)NCc2ccccc2Cl)cc1)C1=CSCCO1 | 37.5%
Cc1ccc(NC(=O)N2CCC(O)(c3cccnc3)CC2)cc1 | 1%
C/C(=N/NC(=O)c1ccc(NC(=O)c2ccc(F)cc2)cc1)c1ccccc1 | -99%
COc1ccc(N2C(=O)CC(Sc3n[nH]c(-c4ccc(C)cc4)n3)C2=O)cc1 (configuration not stated) | 10.2%
Cc1sc2ncn(CC(=O)NCCCC(=O)N3CCN(c4ccccc4F)CC3)c(=O)c2c1C | 2.2%
Cc1cc(C(=O)CSc2nc(N)cc(=O)[nH]2)c(C)n1Cc1ccco1 | 14.9%
CC1CCN(CC(O)COc2ccc(C(=O)c3ccccc3)cc2)CC1 (configuration not stated) | 8.5%
S=c1[nH]nc(-c2cccs2)n1/N=C/c1cn(-c2ccccc2)nc1-c1ccc(Cl)cc1 | -132%
Cc1ccccc1-c1n[nH]c(=S)n1C | -137%

Compound | inhibition
CC(=O)Oc1ccc2c(=O)oc(-c3ccc([N+](=O)[O-])cc3)nc2c1 | 35.6%
Cc1ccc(-c2csc3nnc(SCC(=O)NCc4ccco4)n23)cc1 | 17.6%
COc1cccc(NC(=O)CCc2nnc3ccc(N4CCC(C)CC4)nn23)c1 | -8.3%
Cn1cc(Cl)c(C(=O)NNC(=S)Nc2cccc(Cl)c2)n1 | -35.3%
O=C(O)CSCC(=O)Nc1cccc(C(F)(F)F)c1 | 61.5% (active)
COc1ccc(CCNC(=O)C(=O)NCC2OCCN2S(=O)(=O)c2cccs2)cc1OC (configuration not stated) | 4.5%
O=C(CCN1C(=O)[C@@H]2Cc3ccccc3CN2C1=O)NCCc1ccccc1 | 38.2%
Oc1ccccc1/C=N/n1c(-c2cccs2)n[nH]c1=S | 106% (active)
COc1ccccc1C(=O)N1C(CC(=O)Nc2ccccc2C)C(=O)NC2CCCCC21 (configuration not stated) | 17.1%
CCCCn1c(=S)[nH]c2ccccc2c1=O | -12.1%
CC(C)(C)c1ccc(/C=C/C(=O)NCCCn2ccnc2)cc1 | 33.7%
CC(=O)OCCN(CCCn1c(-c2ccncc2)nc2ccccc21)c1nc(-c2ccc(C)cc2)cs1 | 20.2%
CCNC(=O)Nc1ccc(S(=O)(=O)Nc2cnc(C)nc2C)cc1 | 22%
COc1cccc(NCCC(=O)c2cccc([N+](=O)[O-])c2)c1 | 22.6%
Cc1ccc(NC(=O)COC(=O)C2C3CC4OC(=O)C2C4C3)cc1Cl (configuration not stated) | 23.2%
Oc1c(C(c2ccccn2)N2CCOCC2)ccc2cccnc12 (configuration not stated) | 92.7% (active)
Cc1nn(CCCC(=O)NCc2ccccc2Cl)c(=O)c2nccn12 | 35.7%
COc1ccc2[nH]c(C(=O)N/N=C/c3cc(OC)c(OC)c(OC)c3)cc2c1 | 9.8%
O=C(c1cccc(-n2cccc2)c1)N1CCN(S(=O)(=O)c2ccc(F)cc2)CC1 | -102%

Compound | inhibition
Cc1cc2ccccc2n2c(SCC(=O)N3CCN(C(=O)c4ccco4)CC3)nnc12 | 3.7%
CCNC(=O)CCc1nc(-c2ccc(C)cc2)no1 | 12.3%
CC(=O)c1ccc(OCCN2CCOCC2)cc1 | -11.5%
COc1ccc(S(=O)(=O)NCC(=O)NC2CC2)cc1OC | 27.6%
CCCCNC(=O)CSc1nc2ccc(NC(=O)CSc3nnc(COc4ccccc4C)n3C)cc2s1 | 74.2% (active)
CN(C(=O)c1cccc([N+](=O)[O-])c1)c1ccccc1C(=O)NCc1ccccc1 | 61% (active)
CCC(C)(C)NC(=O)CN(C(=O)CCC(=O)Nc1nccs1)c1ccc2c(c1)OCO2 | 28%
O=C(CSc1nnc(Cc2ccccc2)n1-c1ccccc1)N1CCOCC1 | -9.6%
Cc1ccc(N2C(=O)CC(Sc3ncn[nH]3)C2=O)cc1 (configuration not stated) | 105% (active)
CC(=O)N1c2ccc(S(=O)(=O)N3CCCC(C(=O)Nc4ccc(C)cc4C)C3)cc2CC1C (configuration not stated) | 25.4%
O=C(CSc1nnc(-c2cccnc2)n1Cc1ccco1)c1ccc(Cl)c(Cl)c1 | 71.1% (active)
C=CCn1c(CNC(=O)c2ccco2)nnc1SCC(=O)c1ccc(OC)cc1 | 32.2%
COc1ccc(-c2noc(CCCC(=O)NC3CCCC3)n2)cc1OC | 18.5%
COc1ccc(OC)c(-n2nnnc2SCC(=O)Nc2cc(C)ccc2OC)c1 | -22.4%
CCC(C)Sc1nnc(-c2c[nH]c3ccccc23)n1CCOC (configuration not stated) | 61.5% (active)
CC1(C)CCc2nc(SCc3ccccc3)c(C#N)cc2C1 | 15%
CCc1ccc(N(C(=O)c2csnn2)C(C(=O)NC2CCCCC2)c2ccncc2)cc1 (configuration not stated) | 41.6%
CCOc1ccc(NC(=O)C(C)N2C(=O)c3ccccc3C2=O)cc1 (configuration not stated) | 24.3%
COC(=O)c1ccc(COc2ccc(C#N)cc2)o1 | 44.1%
